The nature of test [1]: qHTS assay to identify small molecule antagonists of the thyroid receptor (TR) signaling pathway - cell viability counter screen (AID 743064). Note: nearly all actives have a fitted effect of over 50% in size. The essentials:
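GH3.TRE-Luc rat pituitary cells carrying a TRE-luciferase reporter were treated with compound plus 1 nM T3 (final) for 23.5 h at 37 °C. Viability was then read in the same wells by CellTiter-Fluor fluorescence after a further 30 min.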
In general terms: In qHTS, concentration-response curves come from the screen itself.

Test [2] concerns the target Estrogen receptor (Homo sapiens) (UniProt P03372). In words: qHTS assay to identify small molecule antagonists of the estrogen receptor alpha (ER-alpha) signaling pathway (AID 743069; active = well fitted curve in the direction sought with a large enough effect in the signal ratio in the repeat runs, not every such curve was filed as active; the % refers to the signal ratio). Summed up:
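Fluorescence intensity from a beta-lactamase FRET substrate served as the read-out. Cells: HEK293 with stably integrated ER-alpha-UAS-bla reporter. Agonist 17beta-estradiol was co-added with compounds; incubation 18 hr at 37C, substrate 2 hr at room temperature.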

Test [3] is described as follows: qHTS assay to identify small molecule antagonists of the estrogen receptor alpha (ER-alpha) signaling pathway - cell viability counter screen (AID 743074; calls by dose curve; note: nearly all actives have a fitted effect of over 45% in size).
Test [4] addresses Estrogen receptor (Homo sapiens) (UniProt P03372). In words: qHTS assay to identify small molecule agonists of the estrogen receptor alpha (ER-alpha) signaling pathway (AID 743075; calls by dose curve).
For test [5] the target is unchanged. In words: qHTS assay to identify small molecule agonists of the estrogen receptor alpha (ER-alpha) signaling pathway using the BG1 cell line (AID 743079). Note: nearly all actives have a fitted effect of over 20% in size. Note: potency is the fitted concentration of half-maximal effect.
The nature of test [6]: qHTS assay to identify small molecule antagonists of the estrogen receptor alpha (ER-alpha) signaling pathway using the BG1 cell line (AID 743080; calls by dose curve;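 note: BG1 cells stimulated with 17beta-estradiol alongside compound; series mostly up to about 70 µM; nearly all actives have a fitted effect of over 25% in size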). Summed up: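 Luminescence from a 4×ERE-luciferase reporter in BG1-Luc-4E2 cells served as read-out. Cells, pre-cultured 5 days in stripped-serum phenol-red-free medium, were exposed to compound with 17beta-estradiol co-stimulation for 21.5 h at 37 C.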

The nature of test [7]: qHTS assay to identify small molecule antagonists of the estrogen receptor alpha (ER-alpha) signaling pathway using the BG1 cell line - cell viability counter screen (AID 743081).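 Note: compound given together with 17beta-estradiol as the ER stimulus; series mostly up to about 70 µM; nearly all actives have a fitted effect of over 45% in size.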
The target of a further test is Aromatase (Homo sapiens) (UniProt P11511). In words: qHTS assay to identify aromatase inhibitors (AID 743083). Note: series mostly up to about 70 µM; nearly all actives have a fitted effect of over 55% in size.
The nature of test [8]: qHTS assay to identify aromatase inhibitors - cell viability counter screen (AID 743084).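 Note: cells stimulated with testosterone during compound exposure; nearly all actives have a fitted effect of over 55% in size.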
In test [9] the target is Aryl hydrocarbon receptor (Homo sapiens) (UniProt P35869). In words: qHTS assay to identify small molecule that activate the aryl hydrocarbon receptor (AhR) signaling pathway (AID 743085).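 Note: HG2L7.5c1 human HepG2 liver cells with stably integrated DRE-driven firefly reporter; series mostly up to about 70 µM; nearly all actives have a fitted effect of over 15% in size.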 The essentials: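 HepG2 cells (HG2L7.5c1) stably carrying a firefly luciferase reporter driven by 20 dioxin responsive elements were exposed to compound for 24 h at 37C after a 5 h settling period; luminescence rise (ONE-Glo) indicated activation.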

A short description of test [10]: qHTS assay to identify small molecule that activate the aryl hydrocarbon receptor (AhR) signaling pathway - cell viability counter screen (AID 743086). Note: series mostly up to about 70 µM; nearly all actives have a fitted effect of over 45% in size. Summed up: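 Cytotoxicity counter screen: CellTiter-Fluor signal (30 min, 37 C) in 4000 HepG2 cells/well carrying the DRE-luciferase reporter, following 24 h compound exposure at 37 C.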
The target of test [11] is Peroxisome proliferator-activated receptor gamma (Homo sapiens) (UniProt P37231). In words: qHTS assay to identify small molecule agonists of the peroxisome proliferator-activated receptor gamma (PPARg) signaling pathway (AID 743094; active = well fitted activation curve with a large enough effect in the signal ratio in the repeat runs, not every such curve was filed as active; the % refers to the signal ratio). Summed up: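 Cells from the PPARg UAS-bla HEK293H line are plated and incubated 5 h at 37C. Compounds in DMSO are pinned in and left 17 h at 37C. LiveBLAzer B/G substrate is then added for 1 h at room temperature before fluorescence is measured.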

For test [12] the target is unchanged. In words: qHTS assay to identify small molecule antagonists of the peroxisome proliferator-activated receptor gamma (PPARg) signaling pathway (AID 743191; calls by dose curve; note: series mostly up to about 63 µM; nearly all actives have a fitted effect of over 30% in size). The essentials:
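Beta-lactamase reporter under UAS control in HEK293H PPARg-bla cells; compound treatment 17 h at 37C. Read-out: fluorescence intensity after 1 h room-temperature incubation with LiveBLAzer B/G FRET substrate.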

The nature of test [13]: qHTS assay to identify small molecule antagonists of the peroxisome proliferator-activated receptor gamma (PPARg) signaling pathway - cell viability counter screen (AID 743194). Note: nearly all actives have a fitted effect of over 55% in size. The essentials: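 Viability was measured as CellTiter-Glo luminescence in GeneBLAzer PPARg UAS-bla HEK293H cells. These cells had been exposed 17 h at 37 C to compounds together with rosiglitazone at 50 nM final, with the beta-lactamase readout taken in the same wells.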

The nature of test [14]: qHTS assay for small molecule agonists of the antioxidant response element (ARE) signaling pathway - cell viability counter screen (AID 743203; calls by dose curve; note: nearly all actives have a fitted effect of over 55% in size). The essentials:
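Cytotoxicity was tested in parallel with the ARE reporter screen. ARE-bla HepG2 cells were exposed to compounds for 16 hrs, and viability was taken from CellTiter-Glo luminescence.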

Test [15] is described as follows: qHTS assay for small molecule activators of the heat shock response signaling pathway - cell viability counter screen (AID 743209). Note: nearly all actives have a fitted effect of over 50% in size. Summed up:
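Cytotoxicity counter screen run in parallel with the HSE beta-lactamase reporter, using the same wells. HeLa HSE-bla cells received compound for 5 h at 37 C; ATP-based CellTiter-Glo luminescence was measured after 30 min at room temperature.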

Test [16] in a line: qHTS assay for small molecule activators of the heat shock response signaling pathway (AID 743210; active = well fitted activation curve with a large enough effect in the signal ratio in the repeat runs, with a control signal flat, not every such curve was filed as active; the % refers to the signal ratio;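 note: HeLa cells with beta-lactamase reporter driven by heat shock elements; series mostly up to about 63 µM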). Summed up: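 Fluorescence from a cleaved B/G FRET substrate (2.5 h, room temp) reports HSE-driven beta-lactamase in HeLa cells treated 5 h at 37 C with DMSO-dissolved compounds.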
Test [17] can be described thus: qHTS assay for small molecule agonists of the antioxidant response element (ARE) signaling pathway (AID 743202; active = well fitted activation curve with a large enough effect in the signal ratio in the repeat runs, not every such curve was filed as active; the % refers to the signal ratio). Summed up: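 Beta-lactamase reporter activity, read as fluorescence intensity, reflects ARE/Nrf2 pathway induction in HepG2 cells after 16 h compound exposure at 37 C; substrate loading was 2 h at room temperature.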
Test [18] concerns thyroid hormone receptor (rat, GH3 cells). In words: qHTS assay to identify small molecule agonists of the thyroid receptor (TR) signaling pathway (AID 743066; calls by dose curve).

Results filed as inconclusive are left out. The source made the active and inactive calls. Unless noted, calls come from the whole dose curve; as a rule, active = well fitted curve in the direction sought with a large enough effect in the repeat runs; inconclusive = weak or mixed curves; inactive = no such curve, though single readings can be large; an effect the other way counts as inactive or inconclusive.

Sequence of Estrogen receptor (Homo sapiens) (P03372 whole entry, looked up): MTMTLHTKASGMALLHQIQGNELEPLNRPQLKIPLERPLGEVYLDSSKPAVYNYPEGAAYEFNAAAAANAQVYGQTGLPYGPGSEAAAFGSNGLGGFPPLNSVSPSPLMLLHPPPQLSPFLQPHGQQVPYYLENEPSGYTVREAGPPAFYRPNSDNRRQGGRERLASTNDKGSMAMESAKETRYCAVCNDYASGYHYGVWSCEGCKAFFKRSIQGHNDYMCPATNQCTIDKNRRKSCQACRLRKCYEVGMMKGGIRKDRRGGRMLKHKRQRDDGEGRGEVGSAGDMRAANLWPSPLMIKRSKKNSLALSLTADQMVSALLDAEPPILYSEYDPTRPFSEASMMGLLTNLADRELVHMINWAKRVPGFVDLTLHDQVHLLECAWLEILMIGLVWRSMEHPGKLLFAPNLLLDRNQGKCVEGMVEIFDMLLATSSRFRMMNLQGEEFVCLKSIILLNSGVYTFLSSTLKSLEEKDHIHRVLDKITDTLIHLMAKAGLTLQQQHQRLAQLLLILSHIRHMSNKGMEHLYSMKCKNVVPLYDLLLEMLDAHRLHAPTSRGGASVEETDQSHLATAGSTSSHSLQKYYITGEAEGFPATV
Sequence of Aromatase (Homo sapiens) (P11511 whole entry, looked up): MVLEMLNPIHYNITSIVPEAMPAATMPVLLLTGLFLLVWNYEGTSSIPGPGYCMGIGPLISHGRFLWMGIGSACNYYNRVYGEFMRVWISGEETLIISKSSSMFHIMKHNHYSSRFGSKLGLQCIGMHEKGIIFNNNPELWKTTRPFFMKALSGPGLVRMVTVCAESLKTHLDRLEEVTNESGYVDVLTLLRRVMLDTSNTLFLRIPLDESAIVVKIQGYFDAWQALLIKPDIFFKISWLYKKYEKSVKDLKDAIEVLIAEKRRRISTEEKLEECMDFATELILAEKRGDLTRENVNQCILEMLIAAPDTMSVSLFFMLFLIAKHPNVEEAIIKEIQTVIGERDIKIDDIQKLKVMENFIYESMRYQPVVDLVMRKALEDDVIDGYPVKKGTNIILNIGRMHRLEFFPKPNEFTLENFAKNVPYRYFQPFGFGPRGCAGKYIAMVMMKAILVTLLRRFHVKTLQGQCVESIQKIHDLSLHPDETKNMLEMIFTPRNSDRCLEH
Sequence of Aryl hydrocarbon receptor (Homo sapiens) (P35869 whole entry, looked up): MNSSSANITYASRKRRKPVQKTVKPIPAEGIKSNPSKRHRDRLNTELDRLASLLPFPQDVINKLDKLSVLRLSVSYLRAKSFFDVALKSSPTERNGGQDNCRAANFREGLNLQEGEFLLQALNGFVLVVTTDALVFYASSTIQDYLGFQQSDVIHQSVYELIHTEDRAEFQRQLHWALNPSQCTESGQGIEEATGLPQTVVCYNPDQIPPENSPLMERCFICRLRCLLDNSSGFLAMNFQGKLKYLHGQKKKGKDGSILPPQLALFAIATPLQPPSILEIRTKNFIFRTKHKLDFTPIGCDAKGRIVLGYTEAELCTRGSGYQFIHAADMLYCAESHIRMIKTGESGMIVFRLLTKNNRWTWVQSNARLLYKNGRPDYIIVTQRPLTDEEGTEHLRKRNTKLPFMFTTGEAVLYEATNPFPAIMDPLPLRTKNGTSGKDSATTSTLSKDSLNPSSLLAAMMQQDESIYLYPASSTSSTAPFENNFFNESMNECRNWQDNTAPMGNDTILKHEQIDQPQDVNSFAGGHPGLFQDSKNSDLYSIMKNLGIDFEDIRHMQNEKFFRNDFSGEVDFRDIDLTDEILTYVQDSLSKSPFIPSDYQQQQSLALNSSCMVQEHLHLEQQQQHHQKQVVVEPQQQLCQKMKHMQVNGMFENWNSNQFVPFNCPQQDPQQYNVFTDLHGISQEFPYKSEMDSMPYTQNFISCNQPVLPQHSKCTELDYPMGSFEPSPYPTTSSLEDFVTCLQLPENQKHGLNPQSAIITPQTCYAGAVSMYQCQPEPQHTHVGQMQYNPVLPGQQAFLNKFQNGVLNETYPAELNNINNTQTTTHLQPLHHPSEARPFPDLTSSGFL
Sequence of Peroxisome proliferator-activated receptor gamma (Homo sapiens) (P37231 whole entry, looked up): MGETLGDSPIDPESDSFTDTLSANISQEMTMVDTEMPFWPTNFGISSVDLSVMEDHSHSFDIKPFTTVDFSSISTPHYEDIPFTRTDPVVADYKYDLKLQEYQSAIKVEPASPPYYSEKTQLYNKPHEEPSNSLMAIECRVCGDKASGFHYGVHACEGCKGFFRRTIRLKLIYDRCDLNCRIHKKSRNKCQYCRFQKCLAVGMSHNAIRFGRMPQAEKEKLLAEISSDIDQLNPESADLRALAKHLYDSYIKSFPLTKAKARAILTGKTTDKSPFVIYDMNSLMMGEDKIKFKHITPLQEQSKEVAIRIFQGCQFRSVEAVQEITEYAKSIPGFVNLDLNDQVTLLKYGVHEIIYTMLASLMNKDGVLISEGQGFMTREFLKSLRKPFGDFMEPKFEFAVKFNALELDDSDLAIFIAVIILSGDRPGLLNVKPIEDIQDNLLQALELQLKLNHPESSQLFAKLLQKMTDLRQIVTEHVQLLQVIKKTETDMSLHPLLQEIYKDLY

As for `CN(C)CCN(C)CCO`, the Potency result in test [1], in test [4], in test [5], in test [7], in test [8] and in test [9] was “inactive” throughout. Moreover, the Potency entry in [10], in test [11] and in [15] was “inactive” throughout. Moreover, the outcome (in [2]; in test [3]; in test [6]; in the test with Aromatase (Homo sapiens); in test [12]; in test [13]) was inactive. Moreover, the molecule was called inactive in [14] and in [16].
In the case of `Nc1nc(-c2ccccc2)c(Br)c(=O)[nH]1`, the Potency result in [1], in test [4], in test [5], in test [7], in test [8] and in [10] was “inactive” each time. Also, the Potency entry in [11], in [17] and in test [15] was “inactive” in each case. The molecule was classed as inactive (in test [2]; in [3]; in [6]; with Aromatase (Homo sapiens); in [12]; in [13]). Further, the call in [14] and in test [16] was inactive.
For `CCCCSCCCC`, the Potency entry in test [1], in test [7], in [8], in [9], in test [10] and in test [11] was “inactive” in each case. Besides, the Potency entry in [17] and in test [15] was “inactive” each time. Moreover, the molecule was classed as inactive (in [18]; in test [3]; with Aromatase (Homo sapiens); in test [12]; in [13]; in test [14]). Moreover, the call in [16] was inactive.
Regarding `O=Cc1cc2ccccc2o1`, the Potency entry in test [1], in [7], in test [8], in [9], in test [10] and in test [11] was “inactive” throughout. Further, the Potency entry in [15] is “inactive”. Besides, the molecule was classed as inactive (in test [3]; with Aromatase (Homo sapiens); in test [12]; in test [13]; in test [14]; in [16]).
With `CCC(C)C(C)=O` (configuration not stated), the Potency result in test [1], in [4], in test [7], in test [8], in [9] and in [10] was “inactive” each time. Further, the Potency entry in [11], in [17] and in [15] was “inactive” each time. Besides, the molecule was called inactive (in test [18]; in test [2]; in test [3]; in the test with Aromatase (Homo sapiens); in test [13]; in test [14]). Moreover, the call in test [16] was inactive. In addition, the Potency in test [5] was 67 µM (active).
In the case of `CCC[C@@H]1C[C@@H](C(=O)N[C@@H]([C@H]2O[C@H](SC)[C@H](O)[C@@H](O)[C@H]2O)[C@@H](C)O)N(C)C1`, the Potency result in test [1], in [4], in test [5], in [7], in test [8] and in [9] was “inactive” throughout. The Potency entry in [10], in [11], in test [17] and in test [15] was “inactive” throughout. For the same molecule, the call (in test [18]; in [2]; in test [3]; with Aromatase (Homo sapiens); in test [13]; in test [14]) was inactive.
Take `CC(=O)O[C@H]1C[C@@H]2CC[C@@]1(C)C2(C)C`: the Potency entry in test [1], in test [7], in test [8], in test [9], in test [10] and in test [11] was “inactive” in each case. The Potency entry in [17] and in test [15] was “inactive” throughout. Further, the call (in test [3]; in the test with Aromatase (Homo sapiens); in [12]; in test [13]; in test [14]; in [16]) was inactive.
Turning to `CO[Si](CCCn1c(=O)n(CCC[Si](OC)(OC)OC)c(=O)n(CCC[Si](OC)(OC)OC)c1=O)(OC)OC`, the Potency result in test [1], in test [7], in [8], in test [9], in test [10] and in test [11] was “inactive” throughout. For the same molecule, the Potency entry in [17] and in [15] was “inactive” each time. The call (in [18]; in test [3]; in the test with Aromatase (Homo sapiens); in test [12]; in test [13]; in test [14]) was inactive. Moreover, the molecule was called inactive in [16].
Turning to `COC(C)(OC)OC`, the Potency entry in test [1], in test [4], in [5], in test [7], in [8] and in [9] was “inactive” each time. In addition, the Potency entry in test [10], in [11], in test [17] and in test [15] was “inactive” in each case. Besides, the molecule was called inactive (in [18]; in test [2]; in test [6]; in the test with Aromatase (Homo sapiens); in [12]; in test [13]). For the same molecule, the result in test [14] and in test [16] was inactive.
